Screening data (PubChem)
14-3-3 PPI – 14-3-3 gamma protein interaction modulation; P61981; FP, 14-3-3gamma / TMR-pS259-Raf peptide binding; inhibition, % at 40 µM; 160,000 compounds, 0.19% hits; in the data active = inhibition above about 30%;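 also: 0% = protein plus tracer without compound and 100% = blank with tracer alone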
Target sequence (P61981 whole entry, looked up): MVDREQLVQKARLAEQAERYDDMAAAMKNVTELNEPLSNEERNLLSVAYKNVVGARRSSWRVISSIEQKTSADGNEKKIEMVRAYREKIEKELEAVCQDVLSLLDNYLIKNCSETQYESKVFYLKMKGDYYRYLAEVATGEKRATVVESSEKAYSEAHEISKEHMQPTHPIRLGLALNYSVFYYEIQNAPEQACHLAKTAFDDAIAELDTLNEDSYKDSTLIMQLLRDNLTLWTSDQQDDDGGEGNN
* = called active by the depositor. Only a selection was taken, and hits are over-represented in it overall.

SMILES	14-3-3 PPI
O=C1c2ccc3c4c(ccc(c24)C(=O)N1c1ccccc1)N(c1ccccc1)C3=O	-69.1
COc1ccc(-c2cn(-c3ccc(OC)cc3)c(SCC(=O)Nc3ccccc3)n2)cc1	-7.9
CC(=O)N1CC=C2C(C#N)=C(N)C(C#N)(C#N)[C@H](c3ccoc3)[C@H]2C1	-8.4
Cc1ccc(CNC(=O)c2ccc(CNS(=O)(=O)c3ccc(C)cc3)cc2)cc1	-5.9
CCOC(=O)CCCSc1nc2sc(C)c(C)c2c(=O)n1-c1ccccc1	43.8*
COc1cccc(NC(=O)CCN2CC(C)OC(C)C2)c1 (stereo not given)	-3.6
O=C1c2cccc3c(NCCO)ccc(c23)C(=O)N1CCO	8.5
CCc1ccc(C2=CC(c3cccc(C)c3)n3nnnc3N2)cc1 (stereo not given)	-6.0
Cc1cc(C)c(OCC(=O)N2N=C3CCCCC3C2(O)C(F)(F)F)c(C)c1 (stereo not given)	0.7
Cc1ccc(C2C=C(c3cccs3)Nc3nnnn32)cc1 (stereo not given)	37.3*
CC1(C)CC(=S)C=C(N2CCCCC2)C1	124.5*
COc1ccc(C2C(C(=O)Nc3ccc(F)cc3)c3ccccc3C(=O)N2c2ccc(OC)cc2)cc1 (stereo not given)	15.5
Cc1ccc(C)c(Nc2cc(C(=O)NCc3ccccn3)c3ccccc3n2)c1	7.5
COc1ccc(CNC(=O)c2cnn3c(C)c(Cc4c(C)cc(C)cc4C)c(C)nc23)cc1	-1.5
COc1ccc2c(c1)C=CC1(O2)N(C)c2ccccc2C1(C)C (stereo not given)	-6.1
COC(=O)c1ccc(C2Oc3c(OC)cccc3C3CC(c4cccc(OC)c4)=NN32)cc1 (stereo not given)	-1.5
CCCCN(C)C(=O)c1cc2c(=O)oc3ccccc3c2s1	0.7
Clc1ccccc1C1C=C(c2cccs2)Nc2nnnn21 (stereo not given)	-4.9
Nc1cc(OC(=O)c2ccccc2Br)nn1S(=O)(=O)c1ccc(F)cc1	-0.9
C#CCOc1ccc2c(c1)c(C(=O)OCC)c(C)n2-c1ccc(OC)cc1	-5.6
O=C1c2cccc3c(N4CCCC4)ccc(c23)C(=O)N1c1ccccc1	-24.4
COc1ccc(C)cc1NC(=O)CCN1CCCC1	1.4
COc1ccc(C(=O)CC2(O)C(=O)N(C)c3ccccc32)cc1[N+](=O)[O-] (stereo not given)	-5.4
O=C(NC1CCCC1)c1cccc(N2CCCC2=O)c1	-7.9
CCOC(=O)c1c(-c2ccc(C)cc2)csc1NC(=O)COc1ccccc1C	-8.3
SMILES	14-3-3 PPI
O=C1CSC(=O)N1CCN=C1NS(=O)(=O)c2ccccc21	2.5
O=C(NC(=O)N1CCN(c2ccccc2F)CC1)c1ccccc1	2.4
Cc1ccc(C)c(NC2(C#N)C(=O)Nc3ccccc32)c1 (stereo not given)	-0.2
CCC(Sc1nc2[nH]ncc2c(=O)n1-c1ccccc1Cl)C(=O)N1CCCC1 (stereo not given)	-9.9
C=CCc1cccc2cc(C(=O)Nc3ccccc3)c(=O)oc12	-13.2
COc1ccc(OC)c(NC(=O)CCN2CCCCC2)c1	2.5
Cc1ccccc1OCC(=O)OCC(=O)c1ccc([N+](=O)[O-])cc1	8.1
COc1ccc(Cn2c(=S)[nH]c3cc(C(=O)NCCc4ccc(Cl)cc4)ccc3c2=O)cc1	-0.6
Cc1cccc(C2C=C(c3ccc(Br)s3)Nc3nnnn32)c1 (stereo not given)	48.1*
COc1cc2ccccc2cc1C(=O)NCCOC12CC3CC(CC(C3)C1)C2	-1.6
COc1ccc(-n2c(=O)[nH]cc(C(=O)Nc3ccc4c(c3)OCCO4)c2=O)cc1	-10.5
O=C1c2cccc3c([N+](=O)[O-])ccc(c23)C(=O)N1c1ccccc1	4.2
CCOC(=O)C1=C(C)NC(C)=C(C(=O)OCC)C1c1ccc(-c2ccccc2)o1	39.9*
COc1cccc(CNC(=O)c2ccc(CNS(=O)(=O)c3ccc(C)cc3)cc2)c1	33.6*
CC(=O)Nc1ccc(NC2=CC(=NS(=O)(=O)c3cccs3)c3ccccc3C2=O)cc1	-1.7
Cc1cccc(-c2nc(N)n[nH]2)c1	4.0
COc1ccc(NC(=O)c2c(N)sc(-c3ccccc3)c2C)cc1	-9.7
CCc1c(-c2ccccc2)nc2ccccc2c1C(=O)NCc1cccs1	2.4
CCOC(=O)c1c(NC(=O)c2ccc(S(=O)(=O)N3CCOCC3)cc2)sc2c1CCCC2	6.1
CC(C)(C)C1CCc2c(sc(NC(=O)c3ccccc3)c2C(=O)O)C1 (stereo not given)	3.4
Cc1ccc(C2=CC(c3ccc(C)cc3)n3nnnc3N2)cc1 (stereo not given)	1.3
O=c1nc2sc3[nH]c(=O)sc3cc-2s1	149.8*
CCc1ccc(NC(=O)c2oc(=O)c3ccccc3c2-c2ccc(C)cc2)cc1	2.1
O=C(CCn1c(=O)c2ccccc2n(Cc2cc(=O)n3ccccc3n2)c1=O)NCCc1ccc(Cl)cc1	-1.7
CC1(C)CC(=O)c2sc(N3CCCCC3)nc2C1	1.3
O=C(O)C1C2CCC(C2)C1C(=O)N1CCN(c2ccccc2F)CC1 (stereo not given)	43.5*
Cc1ccc(C2C3CN(C(C)C)CC=C3C(C#N)=C(N)C2(C#N)C#N)cc1 (stereo not given)	36.1*
